Measurements reported in PubChem BioAssay AID2275 (Broad Institute, 2010).
In all, about 30,000 compounds went through this assay and about 190 (0.63%) were called active. The entries come from a sample that favours actives as a whole. A number with no mark means an inactive call. Rule as the data show it: active = viability loss activity score above about 50%; inconclusive = no clear call, values can overlap the other calls; inactive = below about 35%.

assay: cytotoxicity in HRASV12-transformed BJ fibroblasts – cell-based, luminescence, CellTiterGlo ATP, primary screen (AID 2275); details: BJeLR fibroblasts viability, 48 h, stronger effect = higher value, concentration not given here; HRASV12, hTERT and SV40 LT/ST transformed unless noted;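 also: higher score means fewer live cells and less ATP luminescence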

SMILES | viability loss activity score
Fc1cccc(NC2=NCCS2)c1 | 7.57%
CN[C@@H]1C[C@H]2O[C@@](C)([C@@H]1OC)n1c3ccccc3c3c4c(c5c6ccccc6n2c5c31)C(=O)NC4 | 127% (active)
c1ccc2c(c1)[I+]c1ccccc1-2 | 73.2% (active)
CCCCCCCCCCCCCC(=O)O[C@@H]1[C@@H](C)[C@@]2(O)[C@@H](C=C(CO)C[C@]3(O)C(=O)C(C)=C[C@@H]23)[C@@H]2C(C)(C)[C@]12OC(C)=O | 4.17%
CNC(=O)N(C)c1nnc(C(C)(C)C)s1 | -2.35% [setting not given]
CN1CC=C(c2noc(CCC(=O)Nc3ccc(F)cc3F)n2)CC1 | 2.02%
O=C(O)C1C2CCC(O2)C1C(=O)N1CCN(C/C=C/c2ccccc2)CC1 (stereo not given) | 8.76%
CN1C2C=C(N(C(=O)c3ccc(Cl)cc3)c3ccccc3)CC1CC2 (stereo not given) | 0.717%
CC(C)(c1ccccc1)c1ccc(O)cc1 | 0.81%
CCN(CC)C(=O)c1ccc(N(Cc2ccccc2Cl)S(C)(=O)=O)cc1 | 5.52%
CCOC(=O)[C@@H]1[C@@H]2NC(=O)N[C@@]1(C)Oc1ccccc12 | -1.85% [setting not given]
COC1=C[C@@H]2[C@@H]3Cc4ccc(OC)c(O)c4[C@]2(CCN3C)CC1=O | 1.23% [setting not given]
C[C@H]1O[C@@H](O[C@H]2CC[C@]3(CO)C4CC[C@]5(C)[C@@H](C6=CC(=O)OC6)CC[C@]5(O)[C@@H]4CC[C@H]3C2)[C@H](O)[C@H](O)[C@@H]1O[C@@H]1O[C@H](CO)[C@@H](O)[C@H](O)[C@H]1O (stereo not given in full) | 109% (active)
CC(C)c1ccc2c(c1O)CC[C@H]1C3=C(CC[C@]21C)C(=O)OC3 | 4.52%
CC1N=C(c2ccccc2)c2ccccc2N(CCCOc2ccc(F)cc2)C1=O (stereo not given) | -3.72%
CC(C)[C@@]1(NC(=O)[C@@H]2CC3c4cccc5[nH]cc(c45)C[C@H]3N(C)C2)O[C@@]2(O)[C@@H]3CCCN3C(=O)[C@H](Cc3ccccc3)N2C1=O (stereo not given in full) | -5.08%
Fc1ccc(CNC2=NCCS2)cc1 | 2.3%
Cc1ccc(CSc2nnc(OC(=O)N(C)C)n2-c2cccc(Cl)c2)cc1 | 5.26%
CC(=O)Nc1nc(C)c(Oc2ccccc2)c(OC(=O)N(C)C)n1 | -1.11%
C[C@H]1CCC/C=C/C2C[C@H](O)C[C@H]2[C@H](O)/C=C\C(=O)O1 (stereo not given in full) | 74.4% (active)
